Sampled rows, rich in hits. Any-hit rate of the full collection: about 7.3%.
FMDV inh: High Throughput Screening for Foot and Mouth Disease Virus Antivirals | FMDV antiviral cell-based qHTS | Potency, µM (top dose mostly 57.9 µM), inactives show at the highest dose activity change, negative = inhibition, most hits filed as inhibitors | AID 1159524, 2015 | 410,000 compounds, 1.2% hits; calls by dose curve; tested in HEK293T cells; also: read-out not given here; potency is read from the fitted curve at half-maximal effect; nearly all actives have a fitted effect of over 45% in size
AmpC inh no detg: qHTS Inhibitors of AmpC Beta-Lactamase (assay without detergent) | Potency, µM (top dose mostly 57.1 µM), without a hit: at the top dose activity change, negative = inhibition, actives largely listed as inhibitors | AmpC nitrocefin hydrolysis, absorbance 480 nm, 0.0001% Triton | AID 485341, 2010 | P00811 | 330,000 compounds, 0.52% hits;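 also: potency is read from the fitted curve at half-maximal effect; plate controls were no compound for no effect and no enzyme for full effect; nearly all actives have a fitted effect of over 20% in size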
Target sequence (P00811 whole entry, looked up): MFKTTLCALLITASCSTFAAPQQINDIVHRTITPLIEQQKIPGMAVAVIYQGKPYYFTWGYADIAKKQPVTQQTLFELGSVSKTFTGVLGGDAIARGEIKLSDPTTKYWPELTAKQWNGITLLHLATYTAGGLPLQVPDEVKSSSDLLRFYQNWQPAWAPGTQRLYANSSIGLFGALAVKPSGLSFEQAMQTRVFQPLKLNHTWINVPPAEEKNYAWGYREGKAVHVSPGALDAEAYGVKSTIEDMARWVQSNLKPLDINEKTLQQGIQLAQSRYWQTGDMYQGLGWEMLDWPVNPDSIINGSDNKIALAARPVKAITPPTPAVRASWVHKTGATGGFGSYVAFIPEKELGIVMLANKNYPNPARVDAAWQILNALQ
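AmpC (5.3 nM in the dispensed reagent) in 20 mM phosphate pH 7.0 with 0.01% (detergent screen) or 0.0001% Triton X-100 was preincubated with compounds for 15 min at room temperature. Nitrocefin was then added from an 800 uM solution, and hydrolysis was followed at 480 nm.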
HCMV antiviral: qHTS Assay for inhibitors of the human cytomegalovirus (HCMV); HFF cells, HCMV-luciferase reporter, 72 h; hits give low values; activity change, negative = inhibition, % at 57.5 µM; 410,000 compounds, 4.5% hits; AID 1259415, 2018; in the data active = activity change below about -60%; inconclusive = no clear call, values can overlap the other calls; inactive = above about -39%
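Compounds were evaluated in HFFs infected with an HCMV luciferase reporter virus (MOI 1 PFU/cell). Luciferase in lysates collected 72 h post infection served as the replication measure.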
AmpC inh detg: qHTS Inhibitors of AmpC Beta-Lactamase (assay with detergent); P00811; AmpC hydrolysis of nitrocefin, absorbance 480 nm, 0.01% Triton; 370,000 compounds, 0.041% hits; Potency, µM (doses to about 114 µM), inactives show at the highest dose activity change, negative = inhibition, most hits filed as inhibitors;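 also: potency is read from the fitted curve at half-maximal effect; 0% = no-compound wells and -100% = no-enzyme wells; nearly all actives have a fitted effect of over 25% in size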
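AmpC (5.3 nM in the dispensed reagent) in 20 mM phosphate pH 7.0 with 0.01% (detergent screen) or 0.0001% Triton X-100 was preincubated with compounds for 15 min at room temperature. Nitrocefin was then added from an 800 uM solution, and hydrolysis was followed at 480 nm.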
HCV inh: qHTS Assay for Inhibitors of Hepatitis C Virus (HCV). AID 651820, 2012. Huh7.5.1 HCVcc-Cre infection, luciferase reporter, 44 h. Potency, µM (highest dose often 41.8 µM), without a hit: top-dose activity change, negative = inhibition, actives largely listed as inhibitors. 340,000 compounds, 3.4% hits; also: potency is read from the fitted curve at half-maximal effect
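Reporter virus HCVcc-Cre (~0.5 moi) infects cells exposed to compound; seeding density 1,000 cells/well with 4 h settling beforehand. Luminescence, 15 sec read, taken 44 h post-infection following a 15 min RT substrate incubation.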
Numbers without * were called inactive; ? = inconclusive; / = not tested or not shown; ! = not active in a repeat; [ ] = dose if it differs, or a comment. Unless noted, calls follow the shape of the dose curve; as a rule, active = well fitted curve in the direction sought with a large enough effect; inconclusive = small, poorly fitted or top-dose-only effect, or another doubt; inactive = no such curve, though single readings can be large; an effect the other way counts as inactive or inconclusive. Unless noted, % is scaled to controls: 0 for no effect and ±100 for the full control effect.

SMILES	FMDV inh	AmpC inh no detg	HCMV antiviral	AmpC inh detg	HCV inh
Cc1cc(NC(=O)CSc2nc3cc(Cl)ccc3o2)no1	-10.3%	1.0%	-39.2	-1.9%	-20.4%
CCOc1cc(CNC(=O)c2ccccc2NC(=O)c2nsc3ccccc23)ccc1OC	-19.5%	/	-81.6*	16.3%	/
CCC1C(=O)NCCN1Cc1ccc2c(c1)CN(Cc1cccc(OC)c1)CCO2 (stereo unspecified)	2.6%	/	/	/	/
C=CCn1cc(C(=O)N2CCc3ccccc3C2)c(=O)c2cc(S(=O)(=O)N(CC)CC)ccc21	15.4%	143.2%	-67.4*	?	-2.7%
Cc1ccc(C(=O)SC2=NCCS2)cc1	35.5µM*	-22.9%	-39.7	-1.7%	10.3%
CC(=O)Nc1ccc(NC(=O)C(C)c2cccc(C(=O)c3ccccc3)c2)cc1 (stereo unspecified)	-17.9%	-36.3%	-3.7	-2.4%	-7.3%
COC1(C(F)(F)F)NC(=O)N(c2ccc(F)cc2)C1=O (stereo unspecified)	-11.6%	/	9.7	0.7%	/
O=C(CSc1nnnn1C1CC2CCC1C2)Nc1ccnc2ccccc12 (stereo unspecified)	39.8µM*	-24.0%	-75.5*	-2.3%	-15.2%
CN(C)c1ccnc2sc(C(=O)NCc3ccccc3)c(N)c12	/	-18.3%	-23.1	2.1%	12.6µM*
Cc1nn(C(=O)c2cccc(F)c2)c(C)c1S(=O)(=O)N1CCOCC1	0.0%	/	-81.1*	19.2%	/
Cc1ccc(OCCCCn2cnc3ccccc32)c(C)c1	-14.2%	-12.0%	-98.4*	?	?
COc1ccc(S(=O)(=O)N(C)CC(=O)Nc2ccc3c(c2)OCCO3)cc1	-7.5%	?	-27.6	?	-8.6%[8.37 µM]
Cc1ccccc1CN1CCC(CNc2ncnc3onc(-c4ccc(F)cc4)c23)CC1	-18.9%	/	-4.9	1.5%	/
COc1ccccc1N(C)S(=O)(=O)c1ccc(C(=O)Nc2ccc3nc(C)sc3c2)cc1	25.1µM*	-16.3%	-84.7*	?	?
CC(C)(C)OC(=O)N(CCc1ccccc1)Cc1ccccc1OCc1cccc(NC(=O)C2CC2)c1	-9.7%	/	-25.1	/	-0.1%
CC(NC(=O)C1CCN(c2nnc(N3CCCC3=O)s2)CC1)c1ccccc1 (stereo unspecified)	0.0%	23.0%	-5.9	-7.8%	-5.8%
O=C(Nc1ccc([N+](=O)[O-])cc1)Nc1ccon1	-21.5%	-21.8%	-86.2*	-5.4%	-1.4%
CCc1cc2c(=O)c(-c3ccc4c(c3)OCCO4)coc2cc1OC(=O)c1ccco1	18.8%	-33.5%	-33.5	?	10µM*!
CCS(=O)(=O)Nc1ccc(C2=NN(C(=O)c3ccco3)C(c3ccc(Cl)o3)C2)cc1 (stereo unspecified)	28.2µM*	-38.3%	1.9	/	22.4µM*
CCOc1ccc(N/C(SCc2cccc([N+](=O)[O-])c2)=C(/C#N)C(N)=O)cc1	?	-20.1%	?	1.9%	-11.2%
COc1cccc(C(=O)c2cn(CC(=O)Nc3cccc(C)c3C)c3nc(C)ccc3c2=O)c1	0.0%	/	-4.9	?	/
CCC(=O)N1[C@@H]2c3ccc(C4=CCCCC4)c(=O)n3C[C@H]1[C@H](CO)[C@H]2C(=O)N[C@@H](C)c1ccccc1	/	/	-8.6	/	/
O=C(Cn1ccccc1=S)c1ccc(Cl)c(Cl)c1	-18.3%	/	?	/	-6.5%
O=C(Nc1cnn(Cc2ccc(Cl)cc2)c1)c1ccc([N+](=O)[O-])cc1	?	50.2%	-38.7	?	-2.6%
COc1ccc(/C=C2\SC(=S)N(CCC(=O)Nc3cccc(O)c3)C2=O)cc1OC	5.9%	-21.7%	-24.1	2.7%	-22.5%
SMILES	FMDV inh	AmpC inh no detg	HCMV antiviral	AmpC inh detg	HCV inh
COc1ccc(C2CC(c3ccccc3)=NN2c2ccc(N)cc2)cc1 (stereo unspecified)	39.8µM*	-32.5%	19.0	-1.4%	-10.9%
CC1(C(=O)Nc2ccc3ccccc3c2)CCc2nc3ccccc3n21 (stereo unspecified)	/	/	22.0	/	/
COc1ccccc1N1CCN(/N=C/c2ccc([N+](=O)[O-])cc2)CC1	24.6%	-6.1%	59.6	-3.4%	11.2µM*
COc1ccc(OC(F)(F)F)cc1CC1(C)C(=O)Nc2ccc(-c3ccsc3)cc21 (stereo unspecified)	0.0%	/	-82.0*	/	/
CCCCSc1nnc2c(n1)OC(c1ccc(C)s1)Nc1ccccc1-2 (stereo unspecified)	0.4%	/	?	23.0%	/
Cc1cc(C(=O)N/N=C/c2ccc([N+](=O)[O-])s2)n[nH]1	-12.0%	-15.1%	-90.9*	2.6%	10µM*
CS(=O)(=O)NCCCNc1ccc(C(F)(F)F)cc1[N+](=O)[O-]	-7.7%	3.5%	5.7	2.4%	2.1%
COc1ccc(-c2coc3c(C(=O)NCc4ccc(OC)c(OC)c4)cccc23)c(C)c1	?	/	-74.7*	/	/
Cc1nc2ccccc2c(=O)n1CCc1ccccc1	-7.9%	6.6%	63.4	14.6%	-0.2%
COC(=O)c1ccc2c(c1)c(-c1ccccc1)c(-c1ccccc1)n2C	?	-21.7%	-12.1	/	7.08µM*
CC(C)Oc1cccc(C(=O)C2CCCN(Cc3cccn3-c3ccccn3)C2)c1 (stereo unspecified)	8.9%	62.8%	-71.0*	-3.7%	-17.5%
CCOC(=O)c1ccc(NC(=O)CCc2c(C)n(CC)c3cc(-c4ccccc4OC)nn3c2=O)cc1	-1.0%	/	13.8	4.4%	/
O=C(NC1CCCCC1)c1n[nH]c2c1CCCCC2	14.1µM*	-1.3%	-27.5	-4.3%	7.7%
CC(OC(=O)c1nn(C)c(=O)c2ccccc12)C(=O)NC1CCCCC1C (stereo unspecified)	-9.9%	-7.5%	7.2	?	7.4%
CCCN1CCC(=O)N(CCO)CC1	3.5%	-23.5%	29.1	10.0%	14.4%
COc1ccc(NC(=O)CCCN2C(=O)/C(=C\c3ccco3)SC2=S)cc1	?	-32.1%	-101.4*	5.7%	?
O=C(CSc1nnc(C2COc3ccccc3O2)o1)N1CCCCC1 (stereo unspecified)	?	0.2%	-15.2	-14.3%	4.4%
CC1CCC(NC(=O)CN(C)CC(=O)Nc2ccc(F)cc2)CC1 (stereo unspecified)	6.1%	52.5%	41.9	?	?
Cc1cc(N2CCN(c3ccc(F)cc3)CC2)n2nc(-c3ccc(Cl)cc3)nc2n1	-23.2%	/	11.2	14.3%	/
Cc1ccc2c(CC(=O)N3CCOc4ccc(CN5C[C@@H](C)O[C@@H](C)C5)cc4C3)cc(=O)oc2c1	-6.3%	/	/	/	/
Cc1ccc(Cl)cc1-n1ncc2c(N3CCCCCC3)ncnc21	20µM*	/	-35.3	-0.7%	/
COc1ccc(CNc2nc3c(c(=O)n(C)c(=O)n3C)n2Cc2ccccc2Cl)cc1	-8.4%	/	2.7	0.6%	/

Bioassay records: PubChem, National Center for Advancing Translational Sciences (NCATS)
